# FBPA Giardia inh: Giardia lamblia aldolase inhibition | hit rate 0.71% among 290,000 | Potency, µM (titrated, usually from 59.6 µM), inactives show at the top dose activity, negative = inhibition, most hits filed as inhibitors | purified Giardia FBPA | AID 2451 | A8B2U2; note: potency is the fitted concentration of half-maximal effect; nearly all actives have a fitted effect of over 55% in size
# Target sequence (A8B2U2 whole entry, looked up): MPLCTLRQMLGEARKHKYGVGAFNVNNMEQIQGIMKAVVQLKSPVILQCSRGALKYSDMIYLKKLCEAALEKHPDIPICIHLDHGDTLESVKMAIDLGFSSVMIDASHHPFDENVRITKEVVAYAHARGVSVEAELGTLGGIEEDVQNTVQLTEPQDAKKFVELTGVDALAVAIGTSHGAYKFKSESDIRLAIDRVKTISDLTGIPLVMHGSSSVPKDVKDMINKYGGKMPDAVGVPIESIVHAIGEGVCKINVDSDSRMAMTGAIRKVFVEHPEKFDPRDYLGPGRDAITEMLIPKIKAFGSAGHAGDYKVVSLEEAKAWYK
#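 40 nM FBPA preincubated 10 min at RT with compound (up to 57.5 uM final), then substrate plus GAPDH/TPI/NAD/arsenate coupling and diaphorase/resazurin added. Fluorescence read after 20 min at RT, 525/598 nm.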
# Sm TGR inh: inhibitors of Schistosoma mansoni thioredoxin glutathione reductase; purified TGR, DTNB reduction, TNB absorbance 405 nm; Q962Y6; AID 485364; hit rate 3% among 360,000; Potency, µM (doses to about 114 µM), for the others: at the top dose activity change, negative = inhibition, most hits filed as inhibitors; note: potency is the fitted concentration of half-maximal effect; nearly all actives have a fitted effect of over 60% in size
#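 TGR 20 nM + NADPH 100 uM (dispensed conc.), cpd preinc 15 min RT; start with NADPH (500 uM addition) then DTNB (15 mM addition). Kinetic TNB absorbance, 405 nm filter. Four-parameter Hill fit across titration.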
# Pf growth 96h: P. falciparum growth inhibition at 96 hours; P. falciparum luciferase reporter growth, 96 h; Potency, µM (top dose mostly 28.7 µM), without a hit: at the highest dose activity change, negative = inhibition, actives largely listed as inhibitors; hit rate 6.9% among 320,000; note: potency is the fitted concentration of half-maximal effect
#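 Erythrocytes infected with luciferase-expressing P. falciparum were dispensed at 2% hematocrit and 0.05% parasitemia (final), then incubated with compounds 96 hours at 37 C in 5% CO2. Luminescence after detection reagent addition reported growth.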
# HCMV antiviral: inhibitors of human cytomegalovirus; AID 1259415; HFF cells, HCMV-luciferase reporter, 72 h; hits give low values; activity change, negative = inhibition, % at 57.5 µM; hit rate 4.5% among 410,000; in the data active = activity change below about -60%; inconclusive = no clear call, values can overlap the other calls; inactive = above about -39%
#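 Steps: HFFs plated, 16 h 37C; compounds added; HCMV-luciferase added to MOI 1 PFU/cell; 72 h 37C; OneGlo reagent, 5 min room temperature; luminescence read, normalized to controls.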
# Pf growth 48h: P. falciparum growth inhibition at 48 hours (one generation). Potency, µM (top dose mostly 28.7 µM), for the others: top-dose activity change, negative = inhibition, most hits filed as inhibitors. P. falciparum luciferase growth in erythrocytes, 48 h. AID 504832. hit rate 5.9% among 310,000; note: potency is the fitted concentration of half-maximal effect
#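 A one-generation exposure of luciferase-tagged malaria parasites in RPMI 1640/Albumax erythrocyte culture, 37 C and 5% CO2. Inhibition is inferred from decreased luminescence after adding detection reagent.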
# Active calls of the source: *; i = inactive; ? = inconclusive; · = no result given; [ ] = another dose, or the depositor's remark. Compounds with a hit are over-represented: about 14% of the library has one in this group of screens. Unless noted, calls come from the whole dose curve; as a rule, active = well fitted curve in the direction sought with a large enough effect; inconclusive = small, poorly fitted or top-dose-only effect, or another doubt; inactive = no such curve, though single readings can be large; an effect the other way counts as inactive or inconclusive. % is set by controls: 0 for no effect and ±100 for the full control effect.
SMILES,FBPA Giardia inh,Sm TGR inh,Pf growth 96h,HCMV antiviral,Pf growth 48h
C/C(=N\Nc1ccc(Cl)c(C(=O)O)c1)c1ccc(Br)s1,-18%,50µM*,34%,-1,·
Cc1cc2nc(-c3cccnc3SCC(=O)NCc3ccco3)[nH]c2cc1C,?,18µM*,44%,163,0%
O=C(Nc1cccc(C(F)(F)F)c1)c1cncs1,-6%,-10%,-1%,-37,-4%
CC(=O)C1C(=O)c2c(cccc2[N+](=O)[O-])C1=Nc1cccc(Cl)c1 (stereo not given),-13%,?,?,77,1.5µM*
Fc1ccccc1NC(=S)Nc1cccnc1,-11%,16µM*,0%,15,8%
Cc1cccc(N(C(=O)CCC(=O)Nc2cccnc2)C(C(=O)NC2CCCC2)c2ccncc2)c1 (stereo not given),-8%,-15%,12µM*,12,?
COc1cccc(NC(=O)C(c2ccccc2)N2CCN(CC(=O)N3CCOCC3)CC2)c1 (stereo not given),·,-7%,?,0,?
CCS(=O)(=O)Nc1c(C(=O)O)[nH]c2ccccc12,12%,?,12µM*,-108*,-5%
COc1cc(OC)c(NS(=O)(=O)c2c(C(=O)N3CCC(C)CC3)c(C)n(C)c2C)cc1Cl,·,-7%,·,12,·
Cc1noc(C)c1NC(=O)N(C)C[C@H]1Oc2ccc(NC(=O)NC3CCCCC3)cc2C(=O)N([C@H](C)CO)C[C@@H]1C,·,·,·,-13,·
CC1CN(c2ccc([N+](=O)[O-])c(NCCOc3ccc(Cl)cc3)c2)CC(C)N1 (stereo not given),2%,2%,223%,-17,?
Cc1nn(-c2ccccc2)c2sc(C(=O)Nc3ccc(Br)cc3)cc12,·,5%,·,-15,·
COc1ccc(CCN2C(=O)CSC2=Nc2ccc(C(C)C)cc2)cc1OC,-17%,7%,?,?,10µM*
Cc1ccc(S(=O)(=O)Oc2ccccc2C=C2C(=O)N(C)C(=O)N(C)C2=O)cc1,-9%,?,12µM*,33,-13%
COc1ccc(S(=O)(=O)N2CCN(C(=O)Cc3ccsc3)CC2)cc1,·,-14%,-1%,-22,-7%
Cc1cc(C)c(C(=O)CSc2nnc(-c3cccnc3)n2C)c(C)c1,-3%,?,·,2,12µM*
COc1ccc(NC(=O)CN(C)C(=O)c2cccc(S(=O)(=O)Nc3ccccc3Cl)c2)cc1,·,-13%,?,-36,-24%
COc1ccc(C(=O)/C=C/c2ccc(OC)c(CN3CCOCC3)c2)cc1,1%,-3%,25%,-77*,-1%
Cc1ccc(NC(=O)N(Cc2ccc3c(c2)OCO3)C2CCN(Cc3ccccc3)CC2)cc1Cl,·,8%,·,-71*,·
Cc1ccccc1C(=O)OCc1cnc(Cl)s1,0%,9%,22%,-19,20%
COc1ccc(NC(C)C(=O)N/N=C/c2ccc([N+](=O)[O-])s2)cc1 (stereo not given),0%,-31%,27%,?,?
CCn1cc(C(=O)O)c(=O)c2cnc(N3CCN(C(=S)NC(=O)c4ccc(OC)cc4)CC3)nc21,14%,5%,6%,1,-7%
Cc1cccc(CC2S/C(=N/c3ccccn3)NC2=O)c1 (stereo not given),3%,-4%,i,-65*,?
CCc1nc2c(OCc3ccccc3)cccn2c1N(C)C(=O)c1ccc2c(c1)OCO2,·,·,·,-3,·
COc1ccc(-n2c(C)cc(C(=O)COc3ccc(C)nc3[N+](=O)[O-])c2C)cc1,-12%,-30%,?,-90*,-29%
O=C(O)CCCC(=O)Nc1cc([N+](=O)[O-])ccc1O,2%,3%,13µM*,-29,3%
Cc1cc(S(=O)(=O)N(Cc2ccccc2Cl)c2ccc3c(c2)CCC3)ccc1-n1cnnn1,-5%,-5%,87%,9,12µM*
CSCC[C@@H](C(=O)NCCCCCCCCCCC(=O)N1CCN(C(=O)OC(C)(C)C)CC1)n1cc(CCO)nn1,·,3%,1.9µM*,0,5.2µM*
O=C(COc1ccccc1Cl)Nc1ccc2nc(SCC(=O)N3CCOCC3)sc2c1,·,-4%,·,-35,·
COc1ccccc1C(=O)Nc1ccnn1C1CCN(Cc2cn(C)c3ccccc23)CC1,6%,-24%,-17%,-17,?
